This is an account of results in PubChem BioAssay.

Each structure is given as a SMILES string. Results filed as inconclusive are left out. Calls of active or inactive are those of the source. Rule as the data show it, unless noted: active = inhibition above about 30%; inactive = the rest.

A short description of assay [1]: reduced viability of SK-BR-3 breast cancer cells – cell-based, 24 h, human, pilot screen (AID 572;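 active = viability at or below 10% of carrier control in both of two separate runs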;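 also: compound exposure lasted between 18 and 24 h rather than exactly 24 h; 100% = carrier-treated control wells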). The following applies: SK-BR-3 viability, CellTiter-Glo luminescence, at 10 µM, stronger effect = lower value.
Assay [2] can be described thus: H69AR cell proliferation blockers – human, duplicate replicates, primary screen (AID 580;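 active = viability at or under a set limit in both replicates, limit being median viability minus 3 SD, cut at about 48% in these data, passing the limit was not always enough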;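 also: 100% = mean luminescence of untreated wells and 0% = no signal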). Particulars: H69AR lung tumor cells viability, ATP luminescence, 72 h; at 10 µM; stronger effect = lower value.
Assay [3] in a line: MRP1 drug-resistance reversers in H69AR cells – cell-based, doxorubicin co-treatment, pilot screen (AID 601;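 active = viability loss from added drug above about 55%, and viability with drug at most 40%, in both replicates, limit read from the data, passing the limit was not always enough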). The following applies: CellTiter-Glo, 72 h, at 10 µM; for differential viability (reversal): stronger effect = higher value.
A short description of assay [4]: yeast transport mutant growth inhibition pilot in 384-well plates, post-Golgi transport modulator project (AID 636; in the data active = inhibition above about 31%). Particulars: absorbance 615 nm, about 18 h, stronger effect = higher value.
Assay [5] is described as follows: growth suppression of yeast trafficking mutant, preliminary HTS, modulators of trafficking downstream of Golgi apparatus project, 1536-format plate, OD 615 nm (AID 637). Particulars: yeast transport mutant growth, absorbance 615 nm, 18 h; stronger effect = higher value.
Assay [6] can be described thus: S. cerevisiae growth inhibition in permissive medium (OD615), pilot counter-assay for S. cerevisiae lifespan shortening project, permissive growth control (AID 705;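 active = growth inhibition above 25% in both replicates, a cutoff set 3 SD above the mean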). Particulars: OD615, 24 h, at 10 µM, stronger effect = higher value.
A short description of assay [7]: S. cerevisiae growth inhibition in restrictive medium, OD615, pilot screen, restrictive growth control, yeast lifespan reduction project (AID 706;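 active = growth inhibition above a set limit, 3 SD over mean compound inhibition, in both replicates, cut at about 43% in these data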;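 also: modified DeaD lifespan yeast strain shifted to restrictive glucose medium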). Particulars: OD615, 48 h, at 10 µM, stronger effect = higher value.
Assay [8] is described as follows: doxorubicin toxicity protection in MRP-1 cells – H69AR cells, CellTiter-Glo, duplicate, MRP-1 activator project, pilot screen (AID 807;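 active = viability increase at or above a cutoff of the median across tested compounds plus 3 SD, cut at about 8.5% in these data, passing the limit was not always enough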;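 also: compound pretreatment 18-22 h then 72 h combined with doxorubicin; 0% = doxorubicin alone and 100% = vehicle without doxorubicin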). Particulars: H69AR viability with doxorubicin, CellTiter-Glo luminescence; at 10 µM; stronger effect = higher value.
Assay [9] is described as follows: viability of HCT116 without oncogenic beta-catenin – human colon tumor cells, pilot screen (AID 823;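 active = cell viability at or below a set limit in both duplicate runs, the limit being the all-compound median minus 4 SD, cut at about 23% in these data, passing the limit was not always enough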;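 also: 0% = wells killed by 20 µM Hyamine and 100% = untreated DMSO cell wells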). Particulars: HCT116 beta-catenin knockout viability, CellTiter-Glo, 60 h; at 10 µM; stronger effect = lower value.
Assay [10] is described as follows: viability of PTEN-null HCT116 cells – cell-based, HCT116 clonal line, CellTiter-Glo, pilot screen (AID 824;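 active = viability at or below 27.92% in each of two runs, the all-compound median minus 4 SD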;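 also: 0% = 20 µM Hyamine control and 100% = vehicle cell control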). The following applies: HCT116 PTEN-deleted viability, 60 h, at 10 µM, stronger effect = lower value.
A short description of assay [11]: RAM pathway blockade in budding yeast – dse1pr::URA3 reporter, 5-FOA selection, pilot screen (AID 869;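 active = inhibition over a set limit, the all-compound mean plus 3 SD, in both replicate runs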;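 also: 0% = DMSO wells with no growth and 100% = 10 µM 1-NA-PP1 with full growth; RAM network block rescues cells from 5-FOA so hits raise OD615 growth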). Particulars: S. cerevisiae dse1pr::URA3 5-FOA growth, OD615, 2 d; at 10 µM; stronger effect = higher value; strain carries analog-sensitive mutant Cbk1 kinase.
Setting [12] is: H69AR cells + 2 uM doxorubicin, measured here: viability with 2 uM doxorubicin, stronger effect = lower value.
Setting [13] is: H69AR cells, compound alone cytotoxicity.

On to `O=S(=O)(c1cccc2cnccc12)N1CCCNCC1`, for which the viability was 140% (inactive) in assay [1], 97.4% (inactive) in assay [2], 95.5% in assay [3] (setting [12]) and 97.4% in [3] (setting [13]). For the same molecule, the differential viability (reversal) in assay [3] (H69AR cells + 2 uM doxorubicin) was 1.83% (inactive). Also, the inhibition in assay [4] is -2.08% (inactive); in [5] it was 4.5% (inactive).

As for `COc1cccc(CN2C(=O)C3(C(C#N)=C(N)OC4=C3C(=O)CCC4)c3ccccc32)c1` (stereo unspecified), the values for the viability in assay [1], in assay [3] (setting [12]) and in assay [3] (setting [13]) were 104% (inactive), 12.6% and 10.6%, respectively. In addition, the differential viability (reversal) in assay [3] (H69AR cells + 2 uM doxorubicin) was -2.01% (inactive). The inhibition in assay [4] was 84.2% (active); in [5], 51.6% (active).

Consider `O=C(CNCCC1=CCCCC1)Nc1ccccc1N1CCCCC1`, for which the viability was 102% (inactive) in assay [1], 66.9% in assay [3] (setting [12]) and 61.6% in assay [3] (setting [13]). The differential viability (reversal) in assay [3] (H69AR cells + 2 uM doxorubicin) is -5.31% (inactive). For the same molecule, the inhibition in [4] is -1.08% (inactive); in [5] it was 6.51% (inactive).

As to `COC(=O)c1ccccc1NC(=O)Cn1c(-c2nonc2N)nc2ccccc21`, the viability in assay [1] was 70.5% (inactive); in assay [2], 15.7% (active); in assay [3] (setting [12]) it was 26.1%; in assay [3] (setting [13]) it was 15.7%. In addition, the differential viability (reversal) in assay [3] (H69AR cells + 2 uM doxorubicin) is -10.4% (inactive). The results for the inhibition in [4] and in assay [5] were 1.07% (inactive) and -4.84% (inactive), respectively.

For the molecule `Cc1nnc(NCc2n[nH]c(=O)c3ccccc23)c2ccccc12`, the viability is 72% (inactive) in assay [1], 67.1% (inactive) in assay [2], 81.9% in assay [3] (setting [12]) and 67.1% in assay [3] (setting [13]). In assay [3] (H69AR cells + 2 uM doxorubicin), the differential viability (reversal) is -14.8% (inactive). The figures for the inhibition in [4] and in assay [5] were -3.38% (inactive) and 1.64% (inactive), respectively.

Turning to `COc1ccc(-n2cc(-c3ccccc3)c3c(N4CCN(CCO)CC4)ncnc32)cc1`, the viability was 100% (inactive) in assay [1], 56.2% (inactive) in assay [2], 45.7% in assay [3] (setting [12]) and 56.2% in [3] (setting [13]). In addition, the differential viability (reversal) in assay [3] (H69AR cells + 2 uM doxorubicin) is 10.5% (inactive). For the same molecule, the inhibition in [4] was -6.13% (inactive); in [5] it was 0.48% (inactive).

For `Cc1ccc(-c2cc(C(F)F)nc(NCC3CCCO3)n2)cc1` (stereo unspecified), the viability in assay [1] is 86% (inactive); in assay [2], 100% (inactive); in [3] (setting [12]) it was 94.2%; in assay [3] (setting [13]) it was 100%; in assay [9], 66.4% (inactive); in [10], 71.6% (inactive). For the same molecule, the differential viability (reversal) in assay [3] (H69AR cells + 2 uM doxorubicin) was 6.21% (inactive). The inhibition in assay [4] is 1.56% (inactive); in assay [5], -5.25% (inactive); in assay [11], 1.38% (inactive). Besides, the growth inhibition is -12.2% (inactive) in [6] and -9% (inactive) in assay [7]. In assay [8], the viability increase is 2.09% (inactive).

For the molecule `CCCCC[C@H](O)/C=C/[C@H]1C=CC(=O)[C@@H]1C/C=C\CCCC(=O)O`, the viability was 111% (inactive) in [1], 67.4% (inactive) in [2], 57.6% in assay [3] (setting [12]) and 67.4% in assay [3] (setting [13]). For the same molecule, the differential viability (reversal) in assay [3] (H69AR cells + 2 uM doxorubicin) is 9.76% (inactive). Besides, the values for the inhibition in assay [4] and in [5] were -2.99% (inactive) and -0.5% (inactive), respectively.

On to `CCc1nnc(NC(=O)c2ccc(S(=O)(=O)N(CC(C)C)CC(C)C)cc2)o1`, for which the viability is 77% (inactive) in [1], 32.9% (active) in [2], 61.4% in assay [3] (setting [12]) and 32.9% in [3] (setting [13]). The differential viability (reversal) in assay [3] (H69AR cells + 2 uM doxorubicin) was -28.4% (inactive). In addition, the inhibition is 3.9% (inactive) in assay [4] and 0.66% (inactive) in [5].

In the case of `COc1ccc(Cl)c(N2CCN(CCCNC(=O)Nc3ccc(C)cc3)CC2)c1`, the viability is 98% (inactive) in [1], 60.3% in assay [3] (setting [12]) and 45.4% in assay [3] (setting [13]). In addition, in assay [3] (H69AR cells + 2 uM doxorubicin), the differential viability (reversal) is -14.9% (inactive). Further, the inhibition in assay [4] is -5.34% (inactive); in assay [5] it was -2.91% (inactive).

With `COc1ccc(Br)cc1-c1noc(-c2ccccc2)n1`, the viability in assay [1] is 99% (inactive); in assay [2] it was 78.5% (inactive); in assay [3] (setting [12]), 79.1%; in assay [3] (setting [13]), 78.5%. Also, the differential viability (reversal) in assay [3] (H69AR cells + 2 uM doxorubicin) is -0.585% (inactive). Also, the inhibition in assay [4] was -3.87% (inactive); in [5] it was -4.36% (inactive).

In the case of `CN1CCN(C2=Nc3cc(Cl)ccc3Nc3ccccc32)CC1`, the viability in assay [1] was 94% (inactive); in assay [2], 68% (inactive); in assay [3] (setting [12]) it was 51%; in assay [3] (setting [13]), 68%. Further, the differential viability (reversal) in assay [3] (H69AR cells + 2 uM doxorubicin) is 17% (inactive). In addition, the inhibition in assay [4] was 1.82% (inactive); in assay [5], 3.67% (inactive).

For `CCc1oc2ccccc2c1C(=O)c1cc(Br)c(O)c(Br)c1`, the viability in assay [1] was 95% (inactive); in [2], 79% (inactive); in assay [3] (setting [12]), 102%; in [3] (setting [13]), 79%. Further, the differential viability (reversal) in [3] (H69AR cells + 2 uM doxorubicin) was -23.2% (inactive). Besides, the inhibition was -0.52% (inactive) in assay [4] and 54.7% (active) in assay [5].

Take `O=C(O)c1ccc2c3c(ncnc13)-c1ccccc1C2=O`: the viability in [1] was 60.5% (inactive); in assay [2], 80.3% (inactive); in assay [3] (setting [12]), 99.8%; in assay [3] (setting [13]), 80.3%. The differential viability (reversal) in assay [3] (H69AR cells + 2 uM doxorubicin) is -19.5% (inactive). The inhibition in [4] is 5.51% (inactive); in assay [5] it was 1.67% (inactive).

Consider `O=S(=O)(c1ccc(Oc2ccc(-c3nnco3)cc2)nc1)N1CCC(Cc2ccccc2)CC1`, for which the viability in assay [1] was 109% (inactive); in assay [3] (setting [12]), 60.4%; in [3] (setting [13]), 51.9%. Also, in assay [3] (H69AR cells + 2 uM doxorubicin), the differential viability (reversal) was -8.52% (inactive). For the same molecule, the inhibition in assay [4] was -4.11% (inactive); in assay [5], -10.3% (inactive).

`Cc1ccc(Cl)cc1N1CCN(C(=O)c2cn(C)c(=O)c3c2c2ccccc2n3C)CC1`: the viability is 94% (inactive) in assay [1], 3.07% (active) in [2], 31.8% in assay [3] (setting [12]) and 3.07% in assay [3] (setting [13]). Also, in assay [3] (H69AR cells + 2 uM doxorubicin), the differential viability (reversal) is -28.7% (inactive). Moreover, the inhibition in assay [4] was -1.73% (inactive); in [5], 4.73% (inactive).

For the molecule `Fc1ccc(C(c2ccc(F)cc2)N2CCN(C/C=C/c3ccccc3)CC2)cc1`, the viability in [1] was 89% (inactive); in [2], 76.7% (inactive); in assay [3] (setting [12]), 82.3%; in assay [3] (setting [13]) it was 76.7%. In addition, the differential viability (reversal) in assay [3] (H69AR cells + 2 uM doxorubicin) was -5.65% (inactive). For the same molecule, the inhibition in assay [4] is 3.38% (inactive); in assay [5] it was -1.17% (inactive).

As to `COc1ccccc1N1CCN(Cc2nc(N)nc(Nc3ccc(C)c(Cl)c3)n2)CC1`, the viability in assay [1] was 104% (inactive); in [3] (setting [12]), 65.1%; in assay [3] (setting [13]), 38.8%. Besides, the differential viability (reversal) in [3] (H69AR cells + 2 uM doxorubicin) is -26.3% (inactive). The inhibition was -1.3% (inactive) in assay [4] and -3.28% (inactive) in assay [5].

With `COc1ccccc1NC(=O)c1oc2ccccc2c1NC(=O)c1cc(OC)c(OC)c(OC)c1`, the viability in [1] was 56.5% (inactive); in assay [2], 16.9% (active); in [3] (setting [12]) it was 35.3%; in [3] (setting [13]), 16.9%. In assay [3] (H69AR cells + 2 uM doxorubicin), the differential viability (reversal) was -18.4% (inactive). Moreover, the figures for the inhibition in [4] and in assay [5] were -3.33% (inactive) and -2.1% (inactive), respectively.

`Oc1ccc(/C=C/c2cc(O)cc(O)c2)cc1`: the viability in assay [1] is 115% (inactive); in assay [2], 76.9% (inactive); in [3] (setting [12]), 88.6%; in assay [3] (setting [13]), 76.9%. For the same molecule, the differential viability (reversal) in [3] (H69AR cells + 2 uM doxorubicin) is -11.7% (inactive). Moreover, the values for the inhibition in assay [4] and in [5] were 0.13% (inactive) and -5.17% (inactive), respectively.
